Results taken from PubChem BioAssay (NCI).
Compounds without any hit were thinned out: in the full panel of roughly 79,000, 15% have a hit. A number with no mark means an inactive call. The source made the active and inactive calls. Cut-off read from the data, not from the text of the source: active = growth inhibition above about 70%; inactive = the rest.

What was measured:
[1] = NCI Yeast Anticancer Drug Screen. Data for the rad14 strain (AID 159);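 note: 0% = growth of vehicle-treated control cultures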; details: S. cerevisiae rad14 strain growth inhibition; at 100.0 µM; stronger effect = higher value
In short: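 Vehicle-treated cultures served as the baseline for growth inhibition of a DNA repair-mutant yeast strain exposed to each compound.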

[2] = NCI Yeast Anticancer Drug Screen. Data for the sgs1 mgt1 strain (AID 161);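 note: 0% = growth of cultures given vehicle only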; details: S. cerevisiae sgs1 mgt1 strain, stronger effect = higher value
In short: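 Growth of a repair-deficient yeast mutant was monitored after compound treatment and expressed as inhibition relative to vehicle-treated cultures.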

[3] = NCI Yeast Anticancer Drug Screen. Data for the CLN2oe strain (AID 163);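 note: 0% = growth of vehicle-only control cultures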; details: S. cerevisiae CLN2oe strain, stronger effect = higher value
In short: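 Compound-treated yeast; growth vs vehicle ctrl = % inhibition. Genetically altered strain (cell-cycle control).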

[4] = NCI Yeast Anticancer Drug Screen. Data for the cln2 rad14 strain (AID 165);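 note: 0% = growth equal to vehicle treated cultures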; details: S. cerevisiae cln2 rad14 strain, stronger effect = higher value
In short: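 Growth inhibition, relative to vehicle-treated controls, is the read-out. The test organism is a yeast strain with defined genetic alterations, cln2 rad14.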

[5] = NCI Yeast Anticancer Drug Screen. Data for the bub3 strain (AID 167); details: S. cerevisiae bub3 mutant strain, stronger effect = higher value
In short: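 Inhibition values come from growth of compound-treated mutant yeast normalised to vehicle-treated controls.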

[6] = NCI Yeast Anticancer Drug Screen. Data for the wt2 strain (AID 169);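 note: 0% = growth of vehicle-treated yeast cultures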; details: S. cerevisiae wt2 strain growth inhibition, stronger effect = higher value
In short: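 Compound exposure of yeast; growth compared with vehicle controls; inhibition reported.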

[7] = NCI Yeast Anticancer Drug Screen. Data for the mlh1 strain (AID 171);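 note: 0% = growth of vehicle-treated control cultures of the same strain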; details: S. cerevisiae mlh1 strain growth inhibition, stronger effect = higher value
In short: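 Compounds are applied to a genetically altered yeast strain, and its growth is compared with that of vehicle-treated cultures to give percent inhibition.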

[8] = NCI Yeast Anticancer Drug Screen. Data for the mlh1 rad18 strain (AID 175); details: S. cerevisiae mlh1 rad18 strain growth inhibition, stronger effect = higher value
In short: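 Cells of a genetically altered yeast strain, deficient in DNA damage repair, were treated with compound. Their growth was then compared with that of vehicle-treated cultures to give inhibition.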

[9] = NCI Yeast Anticancer Drug Screen. Data for the rad18 strain (AID 177); details: S. cerevisiae rad18 mutant growth inhibition, stronger effect = higher value
In short: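 Compounds are applied to a repair-deficient yeast strain, and growth is compared with that of vehicle-treated cultures to give percent inhibition.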

[10] = NCI Yeast Anticancer Drug Screen. Data for the wt1 strain (AID 149);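 note: 0% = growth of vehicle-treated wt1 cultures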; details: S. cerevisiae wt1 strain (SPY 50644) growth inhibition, stronger effect = higher value
In short: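 Vehicle-normalised growth inhibition; strain wt1; compound exposure.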

[11] = NCI Yeast Anticancer Drug Screen. Data for the rad50EPP+ strain (AID 151);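 note: 0% = growth of vehicle-treated control cultures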; details: S. cerevisiae rad50 mutant strain, stronger effect = higher value
In short: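 rad50EPP+ yeast treated with test compounds. Readout: growth vs vehicle control.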

[12] = NCI Yeast Anticancer Drug Screen. Data for the mgt1 strain (AID 153); details: S. cerevisiae mgt1 mutant growth inhibition, stronger effect = higher value
In short: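 Growth inhibition relative to vehicle controls was scored for the mgt1 yeast strain after compound exposure.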

[13] = NCI Yeast Anticancer Drug Screen. Data for the rad50 strain (AID 155);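 note: 0% = growth of vehicle-only cultures of the same strain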; details: S. cerevisiae rad50 strain growth inhibition, stronger effect = higher value
In short: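 A DNA repair-deficient yeast mutant serves as the test organism; compound-induced growth inhibition is calculated against vehicle-treated cells.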

[14] = NCI Yeast Anticancer Drug Screen. Data for the mec2-1 strain (AID 157); details: S. cerevisiae mec2-1 strain, stronger effect = higher value
In short: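 Growth inhibition is read against vehicle-treated controls after compound exposure of the mec2-1 yeast strain, which is defective in DNA damage repair or cell cycle control.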

[15] = NCI Yeast Anticancer Drug Screen. Data for the sgs1 strain (AID 173);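 note: 0% = growth of vehicle-only control cultures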; details: S. cerevisiae sgs1 mutant, stronger effect = higher value
In short: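 Compounds applied to genetically altered yeast; growth compared with vehicle-treated cultures to give % inhibition.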

[16] = at 5.0 µM (retest, dose inferred, filed as 0.5)
[17] = at 50.0 µM (retest, dose inferred, filed as 5.0)

## CCOc1ccccc1N1C(=O)CC(Sc2ccccc2N)C1=O (stereo unspecified)
[1]
  growth inhibition: -55%
[2]; [16]
  growth inhibition: -5%
[2]; [17]
  growth inhibition: 24%
[2]; at 50.0 µM
  growth inhibition: 14.4%
[3]; at 1.2 µM
  growth inhibition: 10%
[3]; at 3.7 µM
  growth inhibition: 6%
[3]; at 11.0 µM
  growth inhibition: 1%
[3]; at 33.0 µM
  growth inhibition: -15%
[3]; at 100.0 µM
  growth inhibition: -19%
[4]; [16]
  growth inhibition: 39%
[4]; [17]
  growth inhibition: 1%
[4]; at 50.0 µM
  growth inhibition: -13.9%
[5]; at 1.2 µM
  growth inhibition: -4%
[5]; at 3.7 µM
  growth inhibition: 1%
[5]; [16]
  growth inhibition: 30%
[5]; at 11.0 µM
  growth inhibition: -10%
[5]; at 33.0 µM
  growth inhibition: -23%
[5]; [17]
  growth inhibition: 38%
[5]; at 50.0 µM
  growth inhibition: 11.4%
[5]; at 100.0 µM
  growth inhibition: -38%
[6]; at 1.2 µM
  growth inhibition: -2%
[6]; at 3.7 µM
  growth inhibition: -7%
[6]; at 11.0 µM
  growth inhibition: -8%
[6]; at 33.0 µM
  growth inhibition: -7%
[6]; at 100.0 µM
  growth inhibition: -13%
[7]; at 1.2 µM
  growth inhibition: -10%
[7]; at 3.7 µM
  growth inhibition: -18%
[7]; at 11.0 µM
  growth inhibition: -33%
[7]; at 33.0 µM
  growth inhibition: -18%
[7]; at 100.0 µM
  growth inhibition: -24%
[8]; [16]
  growth inhibition: 37%
[8]; [17]
  growth inhibition: 70% (active)
[8]; at 50.0 µM
  growth inhibition: 16.5%
[9]; at 1.2 µM
  growth inhibition: 1%
[9]; at 3.7 µM
  growth inhibition: -12%
[9]; at 11.0 µM
  growth inhibition: -22%
[9]; at 33.0 µM
  growth inhibition: -13%
[9]; at 100.0 µM
  growth inhibition: -24%

## [Cl][Pt+2][Cl].[NH-]CC1(C[NH-])CCCCC1
[10]; at 1.2 µM
  growth inhibition: -67%
[10]; at 3.7 µM
  growth inhibition: -17%
[10]; at 11.0 µM
  growth inhibition: 99% (active)
[10]; at 33.0 µM
  growth inhibition: 99% (active)
[10]; at 100.0 µM
  growth inhibition: 98% (active)
[11]; at 1.2 µM
  growth inhibition: -41%
[11]; at 3.7 µM
  growth inhibition: -6%
[11]; at 11.0 µM
  growth inhibition: 96% (active)
[11]; at 33.0 µM
  growth inhibition: 98% (active)
[11]; at 100.0 µM
  growth inhibition: 98% (active)
[12]; at 1.2 µM
  growth inhibition: -44%
[12]; at 3.7 µM
  growth inhibition: 12%
[12]; at 11.0 µM
  growth inhibition: 98% (active)
[12]; at 33.0 µM
  growth inhibition: 99% (active)
[12]; at 100.0 µM
  growth inhibition: 98% (active)
[13]; at 1.2 µM
  growth inhibition: -63%
[13]; at 3.7 µM
  growth inhibition: -37%
[13]; [16]
  growth inhibition: 26%
[13]; at 11.0 µM
  growth inhibition: 86% (active)
[13]; at 33.0 µM
  growth inhibition: 98% (active)
[13]; [17]
  growth inhibition: 100% (active)
[13]; at 50.0 µM
  growth inhibition: 91.1% (active)
[13]; at 100.0 µM
  growth inhibition: 98% (active)
[14]; at 1.2 µM
  growth inhibition: -67%
[14]; at 3.7 µM
  growth inhibition: -19%
[14]; [16]
  growth inhibition: 21%
[14]; at 11.0 µM
  growth inhibition: 98% (active)
[14]; at 33.0 µM
  growth inhibition: 99% (active)
[14]; [17]
  growth inhibition: 100% (active)
[14]; at 50.0 µM
  growth inhibition: 91.9% (active)
[14]; at 100.0 µM
  growth inhibition: 98% (active)
[2]; [16]
  growth inhibition: 53%
[2]; [17]
  growth inhibition: 100% (active)
[2]; at 50.0 µM
  growth inhibition: 92.7% (active)
[3]; at 1.2 µM
  growth inhibition: -5%
[3]; at 3.7 µM
  growth inhibition: 14%
[3]; at 11.0 µM
  growth inhibition: 62%
[3]; at 33.0 µM
  growth inhibition: 98% (active)
[3]; at 100.0 µM
  growth inhibition: 98% (active)
[4]; [16]
  growth inhibition: 43%
[4]; [17]
  growth inhibition: 100% (active)
[4]; at 50.0 µM
  growth inhibition: 69.5%
[5]; at 1.2 µM
  growth inhibition: -42%
[5]; at 3.7 µM
  growth inhibition: 23%
[5]; [16]
  growth inhibition: 45%
[5]; at 11.0 µM
  growth inhibition: 97% (active)
[5]; at 33.0 µM
  growth inhibition: 99% (active)
[5]; [17]
  growth inhibition: 100% (active)
[5]; at 50.0 µM
  growth inhibition: 91.7% (active)
[5]; at 100.0 µM
  growth inhibition: 98% (active)
[6]; at 1.2 µM
  growth inhibition: -23%
[6]; at 3.7 µM
  growth inhibition: 28%
[6]; at 11.0 µM
  growth inhibition: 90% (active)
[6]; at 33.0 µM
  growth inhibition: 99% (active)
[6]; at 100.0 µM
  growth inhibition: 99% (active)
[7]; at 1.2 µM
  growth inhibition: -68%
[7]; at 3.7 µM
  growth inhibition: -2%
[7]; at 11.0 µM
  growth inhibition: 97% (active)
[7]; at 33.0 µM
  growth inhibition: 98% (active)
[7]; at 100.0 µM
  growth inhibition: 97% (active)
[15]; at 1.2 µM
  growth inhibition: -14%
[15]; at 3.7 µM
  growth inhibition: 11%
[15]; at 11.0 µM
  growth inhibition: 83% (active)
[15]; at 33.0 µM
  growth inhibition: 98% (active)
[15]; at 100.0 µM
  growth inhibition: 97% (active)
[8]; [16]
  growth inhibition: 3%
[8]; [17]
  growth inhibition: 99% (active)
[8]; at 50.0 µM
  growth inhibition: 88.8% (active)
[9]; at 1.2 µM
  growth inhibition: -24%
[9]; at 3.7 µM
  growth inhibition: -6%
[9]; at 11.0 µM
  growth inhibition: 89% (active)
[9]; at 33.0 µM
  growth inhibition: 97% (active)
[9]; at 100.0 µM
  growth inhibition: 96% (active)
